# Test results taken from PMC8384837, “Expanding the binding specificity for RNA recognition by a PUF domain”.
# How the values were obtained:
# Assay in all cases: yeast three-hybrid, YBZ-1, SC-Leu-His + 0.5 mM 3-AT, 4 days
# Details in all cases: tags: N-Gal4 AD-HA kept; label: inside an RPR1-promoter hybrid RNA with tandem MS2 sites; ssRNA
# PUM1 PUF domain R3-LRR = PUM1 PUF domain R3-LRR (Homo sapiens, UniProt Q14671 828-1176, C935L;Q939R)
# How it was run: (§1)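 The interaction score is the logarithmic change in variant frequency from input to selection. It uses log2, with a pseudocount of 1 for absent variants, and frequencies came from PCR-amplified, Illumina-sequenced repeat regions. The libraries were Pumilio-1 PUF domains randomized at the three base-contacting residues per repeat, co-expressed with matching RNA elements in strain YBZ-1 (LexA–MS2 coat fusion, HIS3 reporter). Plating lasted four days on SC-Leu (input) or SC-Leu-His + 0.5 mM 3-AT (selection).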
# PUM1 PUF domain R3-YSV = PUM1 PUF domain R3-YSV (Homo sapiens, UniProt Q14671 828-1176, C935Y;R936S;Q939V)
# How it was run: as §1
# PUM1 PUF domain R3-LHA = PUM1 PUF domain R3-LHA (Homo sapiens, UniProt Q14671 828-1176, C935L;R936H;Q939A)
# How it was run: as §1
# PUM1 PUF domain R4-EPR = PUM1 PUF domain R4-EPR (Homo sapiens, UniProt Q14671 828-1176, N971E;H972P;Q975R)
# How it was run: as §1
# PUM1 PUF domain R1-KGL = PUM1 PUF domain R1-KGL (Homo sapiens, UniProt Q14671 828-1176, S863K;R864G;Q867L)
# How it was run: as §1
# PUM1 PUF domain R1-GRH = PUM1 PUF domain R1-GRH (Homo sapiens, UniProt Q14671 828-1176, S863G;Q867H)
# How it was run: as §1
# PUM1 PUF domain R1-KWM = PUM1 PUF domain R1-KWM (Homo sapiens, UniProt Q14671 828-1176, S863K;R864W;Q867M)
# How it was run: as §1
# PUM1 PUF domain R4-APS = PUM1 PUF domain R4-APS (Homo sapiens, UniProt Q14671 828-1176, N971A;H972P;Q975S)
# How it was run: as §1
# PUM1 PUF domain R5-SGV = PUM1 PUF domain R5-SGV (Homo sapiens, UniProt Q14671 828-1176, C1007S;R1008G;Q1011V)
# How it was run: as §1
# PUM1 PUF domain R5-DHL = PUM1 PUF domain R5-DHL (Homo sapiens, UniProt Q14671 828-1176, C1007D;R1008H;Q1011L)
# How it was run: as §1
# PUM1 PUF domain R5-PRE = PUM1 PUF domain R5-PRE (Homo sapiens, UniProt Q14671 828-1176, C1007P;Q1011E)
# How it was run: as §1
# PUM1 PUF domain R5-DFP = PUM1 PUF domain R5-DFP (Homo sapiens, UniProt Q14671 828-1176, C1007D;R1008F;Q1011P)
# How it was run: as §1
# PUM1 PUF domain R8-KKR = PUM1 PUF domain R8-KKR (Homo sapiens, UniProt Q14671 828-1176, N1122K;Y1123K;Q1126R)
# How it was run: as §1
# PUM1 PUF domain R5-RAN = PUM1 PUF domain R5-RAN (Homo sapiens, UniProt Q14671 828-1176, C1007R;R1008A;Q1011N)
# How it was run: as §1
# PUM1 PUF domain R3-DWS = PUM1 PUF domain R3-DWS (Homo sapiens, UniProt Q14671 828-1176, C935D;R936W;Q939S)
# How it was run: as §1
# PUM1 PUF domain R4-RCG = PUM1 PUF domain R4-RCG (Homo sapiens, UniProt Q14671 828-1176, N971R;H972C;Q975G)
# How it was run: as §1
# PUM1 PUF domain R6-SWC = biological target: T1, PUM1 PUF domain R6-SWC (Homo sapiens, UniProt Q14671 828-1176, N1043S;Y1044W;Q1047C)
# T1 sequence: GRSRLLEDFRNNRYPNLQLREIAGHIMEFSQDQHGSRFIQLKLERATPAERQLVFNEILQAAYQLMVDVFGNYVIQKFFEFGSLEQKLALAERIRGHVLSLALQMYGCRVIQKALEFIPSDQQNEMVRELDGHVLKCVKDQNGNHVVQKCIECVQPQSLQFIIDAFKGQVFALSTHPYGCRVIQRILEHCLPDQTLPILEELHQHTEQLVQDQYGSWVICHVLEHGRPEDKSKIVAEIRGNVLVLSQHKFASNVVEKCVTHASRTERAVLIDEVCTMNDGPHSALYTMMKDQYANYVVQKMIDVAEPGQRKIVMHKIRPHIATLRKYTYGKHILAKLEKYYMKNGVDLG
# How it was run: as §1
# PUM1 PUF domain R4-VGI = PUM1 PUF domain R4-VGI (Homo sapiens, UniProt Q14671 828-1176, N971V;H972G;Q975I)
# How it was run: as §1
# PUM1 PUF domain R5-DKR = PUM1 PUF domain R5-DKR (Homo sapiens, UniProt Q14671 828-1176, C1007D;R1008K;Q1011R)
# How it was run: as §1
# PUM1 PUF domain R5-KGV = PUM1 PUF domain R5-KGV (Homo sapiens, UniProt Q14671 828-1176, C1007K;R1008G;Q1011V)
# How it was run: as §1
# PUM1 PUF domain R5-DHL, sequence (Q14671 828-1176 C1007D/R1008H/Q1011L): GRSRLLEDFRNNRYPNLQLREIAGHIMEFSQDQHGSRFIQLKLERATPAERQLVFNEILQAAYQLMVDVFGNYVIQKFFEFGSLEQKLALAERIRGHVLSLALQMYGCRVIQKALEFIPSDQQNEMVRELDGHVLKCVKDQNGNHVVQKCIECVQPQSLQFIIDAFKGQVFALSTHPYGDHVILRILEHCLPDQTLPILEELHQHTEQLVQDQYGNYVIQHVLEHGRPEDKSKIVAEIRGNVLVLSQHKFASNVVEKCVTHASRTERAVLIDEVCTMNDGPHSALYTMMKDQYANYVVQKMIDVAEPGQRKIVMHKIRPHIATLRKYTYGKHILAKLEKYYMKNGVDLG
# PUM1 PUF domain R5-PRE, sequence (Q14671 828-1176 C1007P/Q1011E): as the sequence (Q14671 828-1176 C1007D/R1008H/Q1011L) above, with D180P, H181R, L184E counted along it
# PUM1 PUF domain R4-EPR, sequence (Q14671 828-1176 N971E/H972P/Q975R): as the sequence (Q14671 828-1176 C1007D/R1008H/Q1011L) above, with N144E, H145P, Q148R, D180C, H181R, L184Q counted along it
# PUM1 PUF domain R1-KGL, sequence (Q14671 828-1176 S863K/R864G/Q867L): as the sequence (Q14671 828-1176 C1007D/R1008H/Q1011L) above, with S36K, R37G, Q40L, D180C, H181R, L184Q counted along it
# PUM1 PUF domain R3-LRR, sequence (Q14671 828-1176 C935L/Q939R): as the sequence (Q14671 828-1176 C1007D/R1008H/Q1011L) above, with C108L, Q112R, D180C, H181R, L184Q counted along it
# PUM1 PUF domain R5-RAN, sequence (Q14671 828-1176 C1007R/R1008A/Q1011N): as the sequence (Q14671 828-1176 C1007D/R1008H/Q1011L) above, with D180R, H181A, L184N counted along it
# PUM1 PUF domain R5-DKR, sequence (Q14671 828-1176 C1007D/R1008K/Q1011R): as the sequence (Q14671 828-1176 C1007D/R1008H/Q1011L) above, with H181K, L184R counted along it
# PUM1 PUF domain R3-YSV, sequence (Q14671 828-1176 C935Y/R936S/Q939V): as the sequence (Q14671 828-1176 C1007D/R1008H/Q1011L) above, with C108Y, R109S, Q112V, D180C, H181R, L184Q counted along it
# PUM1 PUF domain R5-SGV, sequence (Q14671 828-1176 C1007S/R1008G/Q1011V): as the sequence (Q14671 828-1176 C1007D/R1008H/Q1011L) above, with D180S, H181G, L184V counted along it
# PUM1 PUF domain R5-KGV, sequence (Q14671 828-1176 C1007K/R1008G/Q1011V): as the sequence (Q14671 828-1176 C1007D/R1008H/Q1011L) above, with D180K, H181G, L184V counted along it
# PUM1 PUF domain R5-DFP, sequence (Q14671 828-1176 C1007D/R1008F/Q1011P): as the sequence (Q14671 828-1176 C1007D/R1008H/Q1011L) above, with H181F, L184P counted along it
# PUM1 PUF domain R3-DWS, sequence (Q14671 828-1176 C935D/R936W/Q939S): as the sequence (Q14671 828-1176 C1007D/R1008H/Q1011L) above, with C108D, R109W, Q112S, D180C, H181R, L184Q counted along it
sequence,measurement,setting,value
GGCUAGAACUAGUGGAUCCCCCGGCGCCCGGCGGCUCGAGCCCGGGUAAGUGUAAGUAGUCUGCAUGCCGCCGGGCGCCAUGCCUGCAGGUCGACUCUAGAAAACAUG,binding signal,PUM1 PUF domain R3-LRR,3.15 log2 enrichment (interaction score)
same,binding signal,PUM1 PUF domain R3-YSV,2.32 log2 enrichment (interaction score)
same,binding signal,PUM1 PUF domain R3-LHA,6.33 log2 enrichment (interaction score)
GGCUAGAACUAGUGGAUCCCCCGGCGCCCGGCGGCUCGAGCCCGGGUAAGUGUAUAUAGUCUGCAUGCCGCCGGGCGCCAUGCCUGCAGGUCGACUCUAGAAAACAUG,binding signal,PUM1 PUF domain R4-EPR,2.23 log2 enrichment (interaction score)
GGCUAGAACUAGUGGAUCCCCCGGCGCCCGGCGGCUCGAGCCCGGGUAAGUGUAAAUCGUCUGCAUGCCGCCGGGCGCCAUGCCUGCAGGUCGACUCUAGAAAACAUG,binding signal,PUM1 PUF domain R1-KGL,3.12 log2 enrichment (interaction score)
same,binding signal,PUM1 PUF domain R1-GRH,1.98 log2 enrichment (interaction score)
GGCUAGAACUAGUGGAUCCCCCGGCGCCCGGCGGCUCGAGCCCGGGUAAGUGUAAUUAGUCUGCAUGCCGCCGGGCGCCAUGCCUGCAGGUCGACUCUAGAAAACAUG,binding signal,PUM1 PUF domain R3-LRR,0.21 log2 enrichment (interaction score)
same,binding signal,PUM1 PUF domain R3-LHA,3.56 log2 enrichment (interaction score)
GGCUAGAACUAGUGGAUCCCCCGGCGCCCGGCGGCUCGAGCCCGGGUAAGUGUAAAUUGUCUGCAUGCCGCCGGGCGCCAUGCCUGCAGGUCGACUCUAGAAAACAUG,binding signal,PUM1 PUF domain R1-KWM,3.92 log2 enrichment (interaction score)
same,binding signal,PUM1 PUF domain R1-GRH,2.32 log2 enrichment (interaction score)
GGCUAGAACUAGUGGAUCCCCCGGCGCCCGGCGGCUCGAGCCCGGGUAAGUGUACAUAGUCUGCAUGCCGCCGGGCGCCAUGCCUGCAGGUCGACUCUAGAAAACAUG,binding signal,PUM1 PUF domain R4-EPR,3.74 log2 enrichment (interaction score)
same,binding signal,PUM1 PUF domain R4-APS,1.86 log2 enrichment (interaction score)
GGCUAGAACUAGUGGAUCCCCCGGCGCCCGGCGGCUCGAGCCCGGGUAAGUGUGAAUAGUCUGCAUGCCGCCGGGCGCCAUGCCUGCAGGUCGACUCUAGAAAACAUG,binding signal,PUM1 PUF domain R5-SGV,2.69 log2 enrichment (interaction score)
same,binding signal,PUM1 PUF domain R5-DHL,2.54 log2 enrichment (interaction score)
same,binding signal,PUM1 PUF domain R5-PRE,3.8 log2 enrichment (interaction score)
GGCUAGAACUAGUGGAUCCCCCGGCGCCCGGCGGCUCGAGCCCGGGUAAGUGUUAAUAGUCUGCAUGCCGCCGGGCGCCAUGCCUGCAGGUCGACUCUAGAAAACAUG,binding signal,PUM1 PUF domain R5-DFP,5.24 log2 enrichment (interaction score)
same,binding signal,PUM1 PUF domain R5-PRE,2.73 log2 enrichment (interaction score)
GGCUAGAACUAGUGGAUCCCCCGGCGCCCGGCGGCUCGAGCCCGGGUAAGCGUAAAUAGUCUGCAUGCCGCCGGGCGCCAUGCCUGCAGGUCGACUCUAGAAAACAUG,binding signal,PUM1 PUF domain R8-KKR,5.03 log2 enrichment (interaction score)
GGCUAGAACUAGUGGAUCCCCCGGCGCCCGGCGGCUCGAGCCCGGGUAAGUGUAAAUGGUCUGCAUGCCGCCGGGCGCCAUGCCUGCAGGUCGACUCUAGAAAACAUG,binding signal,PUM1 PUF domain R1-KGL,1.8 log2 enrichment (interaction score)
same,binding signal,PUM1 PUF domain R1-KWM,1.15 log2 enrichment (interaction score)
GGCUAGAACUAGUGGAUCCCCCGGCGCCCGGCGGCUCGAGCCCGGGUAAGUGUAAAUAGUCUGCAUGCCGCCGGGCGCCAUGCCUGCAGGUCGACUCUAGAAAACAUG,binding signal,PUM1 PUF domain R5-RAN,2.14 log2 enrichment (interaction score)
same,binding signal,PUM1 PUF domain R3-DWS,4.09 log2 enrichment (interaction score)
same,binding signal,PUM1 PUF domain R4-EPR,4.56 log2 enrichment (interaction score)
same,binding signal,PUM1 PUF domain R4-RCG,3.26 log2 enrichment (interaction score)
same,binding signal,PUM1 PUF domain R4-APS,4.36 log2 enrichment (interaction score)
same,binding signal,PUM1 PUF domain R5-DHL,3.58 log2 enrichment (interaction score)
same,binding signal,PUM1 PUF domain R6-SWC,3.92 log2 enrichment (interaction score)
same,binding signal,PUM1 PUF domain R8-KKR,1.33 log2 enrichment (interaction score)
same,binding signal,PUM1 PUF domain R4-VGI,2.49 log2 enrichment (interaction score)
same,binding signal,PUM1 PUF domain R5-PRE,3.07 log2 enrichment (interaction score)
GGCUAGAACUAGUGGAUCCCCCGGCGCCCGGCGGCUCGAGCCCGGGUAAGUGUCAAUAGUCUGCAUGCCGCCGGGCGCCAUGCCUGCAGGUCGACUCUAGAAAACAUG,binding signal,PUM1 PUF domain R5-DKR,5.01 log2 enrichment (interaction score)
same,binding signal,PUM1 PUF domain R5-RAN,2.21 log2 enrichment (interaction score)
same,binding signal,PUM1 PUF domain R5-KGV,4.44 log2 enrichment (interaction score)
same,binding signal,PUM1 PUF domain R5-DHL,2.14 log2 enrichment (interaction score)
